Data on 20 compounds can be found in PubChem BioAssay.

Assay [1] can be described thus: antimalarial activity against Dd2 strain (AID 2302;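 active = growth inhibition above 50% at the single 2 µM test dose, taken to imply half-maximal potency below 2 µM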;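 note: 0% = DMSO untreated growth and 100% = chloroquine plus artemisinin killed control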). The conditions noted are these: P. falciparum Dd2 in RBCs, LDH growth readout, 72 h; at 2 µM; hits give high values.
Assay [2] in a line: HepG2 cytotoxicity, primary screen, cytotoxicity control for P. falciparum antimalarial project, cell-based, ATP luminescence (AID 2303;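 active = inhibition above 50%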;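 note: 0% = DMSO wells and 100% = digitonin-killed cells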). The conditions noted are these: HepG2 viability, 24-48 h, at 10 µM, hits give high values.
Assay [3] addresses L-lactate dehydrogenase (Plasmodium falciparum (isolate CDC / Honduras)) (UniProt Q27743). Description: PfLDH activity inhibition – cell lysate, 3D7 strain, counter-screen for P. falciparum growth inhibition project (AID 2304).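 Note: 0% = vehicle and 100% = reference inhibitor.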 Conditions: P. falciparum 3D7 crude extract, LDH APAD/NBT absorbance; at 2 µM; hits give high values.
The nature of assay [4]: inhibition of 3D7 malaria parasite growth – strain 3D7 (AID 2306).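 Note: 0% = DMSO wells and 100% = chloroquine plus artemisinin control wells.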 Conditions: P. falciparum 3D7 erythrocytic growth, LDH absorbance, 72 h; at 2 µM; hits give high values.
For assay [5], the target named is Calcium-dependent protein kinase 1 (Plasmodium falciparum (isolate 3D7)) (UniProt P62344). Briefly: PfCDPK1 kinase inhibitors, biochemical, TCAMS library (AID 1159585; cut-off not given, nearly all actives have IC50 up to about 0.98 µM;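 note: inhibitors leave more ATP so luminescence rises with inhibition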). The conditions noted are these: recombinant PfCDPK1, Kinase-Glo ATP depletion luminescence. On the technique in general: Kinase-Glo reads ATP consumption through a luciferase reaction.
Calcium-dependent protein kinase 1 (Plasmodium falciparum (isolate 3D7)), sequence (P62344 whole entry, looked up): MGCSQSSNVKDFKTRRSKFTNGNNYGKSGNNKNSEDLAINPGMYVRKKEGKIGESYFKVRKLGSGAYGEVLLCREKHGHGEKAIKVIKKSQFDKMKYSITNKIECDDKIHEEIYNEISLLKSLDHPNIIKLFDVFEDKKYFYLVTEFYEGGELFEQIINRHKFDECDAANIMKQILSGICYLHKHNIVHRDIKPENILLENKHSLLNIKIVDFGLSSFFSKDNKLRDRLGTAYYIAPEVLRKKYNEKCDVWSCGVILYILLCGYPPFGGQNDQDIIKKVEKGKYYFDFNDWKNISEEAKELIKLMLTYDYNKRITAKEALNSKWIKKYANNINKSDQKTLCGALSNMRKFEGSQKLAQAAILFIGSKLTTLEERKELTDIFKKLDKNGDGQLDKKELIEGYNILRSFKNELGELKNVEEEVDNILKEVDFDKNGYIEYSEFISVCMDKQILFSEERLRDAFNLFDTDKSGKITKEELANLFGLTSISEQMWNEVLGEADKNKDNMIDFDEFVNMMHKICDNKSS
Assay [6] deals with Plasmodium falciparum protein kinase 6 (PK6, PF3D7_1337100) (UniProt Q8IDW1). Description: PfPK6 kinase inhibitors, biochemical, TCAMS library (AID 1159586). Conditions: recombinant PfPK6, Kinase-Glo ATP depletion luminescence.
Plasmodium falciparum protein kinase 6 (PK6, PF3D7_1337100), sequence (Q8IDW1 1-305): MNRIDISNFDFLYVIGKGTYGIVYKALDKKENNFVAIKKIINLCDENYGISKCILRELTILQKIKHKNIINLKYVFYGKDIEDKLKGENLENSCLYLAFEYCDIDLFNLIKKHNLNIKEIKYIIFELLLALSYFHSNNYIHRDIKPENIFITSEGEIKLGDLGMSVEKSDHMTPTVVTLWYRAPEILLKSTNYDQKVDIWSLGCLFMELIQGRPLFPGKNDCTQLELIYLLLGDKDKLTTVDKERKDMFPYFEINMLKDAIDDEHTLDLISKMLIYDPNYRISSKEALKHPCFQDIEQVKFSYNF
Assay [7] concerns the target Protein kinase 7 (PK7), Plasmodium falciparum 3D7 (PF3D7_0213400) (UniProt Q7YTF7). Briefly: inhibition of Plasmodium PK7 catalytic activity – biochemical, TCAMS antimalarial set, Kinase-Glo luminescence (AID 1159587). Conditions: recombinant PfPK7, Kinase-Glo ATP depletion luminescence.
Assay [8] concerns the target Calcium-dependent protein kinase 4 (Plasmodium falciparum (isolate 3D7)) (UniProt Q8IBS5). Briefly: PfCDPK4 kinase inhibitors, biochemical, TCAMS library (AID 1159588; cut-off not given, nearly all actives have IC50 up to about 0.91 µM). The conditions noted are these: recombinant PfCDPK4, Kinase-Glo ATP depletion luminescence.

Structures are written as SMILES. Unmarked numbers belong to inactive results. For some of these results: Measured potencies and affinities stand elsewhere. Active and inactive are the calls of the source. Unless noted, the rule behind the calls is not given here.

L-lactate dehydrogenase (Plasmodium falciparum (isolate CDC / Honduras)), sequence (Q27743 whole entry, looked up): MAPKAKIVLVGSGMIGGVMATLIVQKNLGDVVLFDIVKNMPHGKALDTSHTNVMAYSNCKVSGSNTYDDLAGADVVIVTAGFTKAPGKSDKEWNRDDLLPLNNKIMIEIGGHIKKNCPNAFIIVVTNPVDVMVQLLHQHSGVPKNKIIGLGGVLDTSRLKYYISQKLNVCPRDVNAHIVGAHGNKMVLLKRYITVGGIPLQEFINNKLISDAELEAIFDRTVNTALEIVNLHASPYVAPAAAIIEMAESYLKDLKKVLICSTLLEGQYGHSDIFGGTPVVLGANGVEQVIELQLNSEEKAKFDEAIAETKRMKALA
Calcium-dependent protein kinase 4 (Plasmodium falciparum (isolate 3D7)), sequence (Q8IBS5 whole entry, looked up): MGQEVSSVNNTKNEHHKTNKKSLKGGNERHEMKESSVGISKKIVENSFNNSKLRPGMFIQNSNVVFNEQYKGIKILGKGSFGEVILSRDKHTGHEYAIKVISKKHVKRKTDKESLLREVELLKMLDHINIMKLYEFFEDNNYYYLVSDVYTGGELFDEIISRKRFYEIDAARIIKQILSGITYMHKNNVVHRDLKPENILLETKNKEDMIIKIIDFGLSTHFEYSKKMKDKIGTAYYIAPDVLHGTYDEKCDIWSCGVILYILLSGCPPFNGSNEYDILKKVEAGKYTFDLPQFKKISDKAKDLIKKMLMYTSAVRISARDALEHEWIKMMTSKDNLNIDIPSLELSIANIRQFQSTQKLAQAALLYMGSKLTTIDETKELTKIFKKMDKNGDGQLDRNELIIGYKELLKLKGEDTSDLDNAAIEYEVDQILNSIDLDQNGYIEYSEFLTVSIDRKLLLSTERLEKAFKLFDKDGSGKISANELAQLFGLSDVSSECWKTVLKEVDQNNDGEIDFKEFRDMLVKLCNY
Protein kinase 7 (PK7), Plasmodium falciparum 3D7 (PF3D7_0213400), sequence (Q7YTF7 1-343): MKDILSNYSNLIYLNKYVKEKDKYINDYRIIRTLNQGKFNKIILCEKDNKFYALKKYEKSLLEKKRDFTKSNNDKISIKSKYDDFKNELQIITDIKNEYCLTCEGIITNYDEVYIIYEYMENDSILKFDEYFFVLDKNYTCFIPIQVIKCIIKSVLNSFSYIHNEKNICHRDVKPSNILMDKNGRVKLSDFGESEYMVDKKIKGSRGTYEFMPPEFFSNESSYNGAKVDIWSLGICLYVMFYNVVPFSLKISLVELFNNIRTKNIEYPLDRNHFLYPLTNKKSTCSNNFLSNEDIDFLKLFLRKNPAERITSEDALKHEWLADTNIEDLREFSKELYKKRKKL

As for `CCOc1ccc(-c2nonc2NC(=O)c2cccs2)cc1OCC`, the growth inhibition in assay [1] was 100% (active); in assay [4], 101% (active). Further, the values for the inhibition in assay [2] and in assay [3] were 6% and 4%, respectively. Moreover, the result in assay [5], in assay [6], in assay [7] and in assay [8] was inactive.

Regarding `CC(=O)c1ccc(Nc2c(C(N)=O)cnc3cc(-c4c(C)noc4C)ccc23)cc1`, the growth inhibition was 44% in assay [1] and 99% (active) in assay [4]. Moreover, the values for the inhibition in assay [2] and in assay [3] were -3% and 3%, respectively. Also, the result in assay [5], in assay [6], in assay [7] and in assay [8] was inactive.

Consider `CCc1cn2c3c(cc(C(=O)N[C@@H](Cc4ccccc4)[C@H](O)CNC4CCCCC4)cc13)N(CC)S(=O)(=O)CC2`, for which the growth inhibition in assay [1] and in assay [4] was 98% (active) throughout. In addition, the results for the inhibition in assay [2] and in assay [3] were 8% and -5%, respectively. Besides, the outcome in assay [5], in assay [6], in assay [7] and in assay [8] was inactive.

As for `COc1cc2[nH]c(-c3ccc(O)cc3)c(C)c(=O)c2c(OC)c1OC`, the growth inhibition in assay [1] is 94% (active); in assay [4], 100% (active). In addition, the inhibition (usually the relative decrease from the control value, in per cent) is 1% in assay [2] and 0% in assay [3]. Further, the outcome in assay [5], in assay [6], in assay [7] and in assay [8] was inactive.

With `CC1CCN(CC[C@H]2CCCN2S(=O)(=O)c2cccc(NC(=O)c3cc4ccccc4s3)c2)CC1`, the growth inhibition was 41% in assay [1] and 97% (active) in assay [4]. The inhibition in assay [2] was 28%; in assay [3], 2%. For the same compound, the outcome in assay [5], in assay [6], in assay [7] and in assay [8] was inactive.

For `CC(C(=O)NC1CCN(c2ccnc(Nc3ccc(F)cc3)n2)C1)c1ccc(Cl)cc1` (stereo not given), the values for the growth inhibition in assay [1] and in assay [4] were 90% (active) and 95% (active), respectively. Besides, the inhibition in assay [2] was 17%; in assay [3], -4%. Further, the outcome in assay [5], in assay [6], in assay [7] and in assay [8] was inactive.

As for `C[C@H](CNc1ccnc(Nc2ccc3[nH]c(=O)[nH]c3c2)n1)c1ccccc1`, the growth inhibition in assay [1] was -5%; in assay [4] it was 100% (active). Besides, the inhibition was 61% (active) in assay [2] and -2% in assay [3]. For the same compound, the outcome in assay [5], in assay [6], in assay [7] and in assay [8] was inactive.

As for `Cc1c(CCNC(=O)CCCN2CC(C)CC(C)C2)c2ccccc2n1C` (stereo not given), the growth inhibition in assay [1] was 100% (active); in assay [4] it was 87% (active). The figures for the inhibition in assay [2] and in assay [3] were 8% and -9%, respectively. Moreover, the result in assay [5], in assay [6], in assay [7] and in assay [8] was inactive.

Turning to `Cc1ccc(C(C#N)c2ccc3c(C(F)(F)F)cc(C(F)(F)F)nc3n2)cc1` (stereo not given), the growth inhibition in assay [1] was 36%; in assay [4] it was 96% (active). Besides, the inhibition in assay [2] was 14%; in assay [3] it was 2%. Also, the result in assay [5], in assay [6], in assay [7] and in assay [8] was inactive.

For `CN(C)Cc1cccc(-c2ccc3ccnc(N)c3c2)c1`, the growth inhibition in assay [1] is 74% (active); in assay [4] it was 99% (active). Further, the inhibition is 21% in assay [2] and 3% in assay [3]. Also, the result in assay [5], in assay [6], in assay [7] and in assay [8] was inactive.

Consider `CN1CCN(Cc2cccc(-c3ccc4c(Nc5ccc(Oc6ccccc6)cc5)ccnc4c3)c2)CC1`, for which the growth inhibition in assay [1] is 100% (active); in assay [4], 101% (active). Also, the results for the inhibition in assay [2] and in assay [3] were 41% and 6%, respectively. Also, the result in assay [5], in assay [6], in assay [7] and in assay [8] was inactive.

On to `CC1(C)[C@H]2CC[C@@H](CNc3nc(NCCc4cnc[nH]4)nc(NCc4cc(F)ccc4F)n3)[C@@H]1C2`, for which the growth inhibition in assay [1] is 91% (active); in assay [4], 100% (active). The results for the inhibition in assay [2] and in assay [3] were 0% and 6%, respectively. In addition, the result in assay [5], in assay [6], in assay [7] and in assay [8] was inactive.

In the case of `O=C(Nc1ccc(Cl)cc1)Nc1ccc(-c2cccc(-c3nc4ccccc4[nH]3)c2)cc1`, the figures for the growth inhibition in assay [1] and in assay [4] were 78% (active) and 100% (active), respectively. For the same compound, the inhibition in assay [2] is 69% (active); in assay [3], -3%. For the same compound, the outcome in assay [5], in assay [6], in assay [7] and in assay [8] was inactive.

As for `O=C1C(C2CCC(c3ccc(Cl)cc3)CC2)=C2OCC3COC2(O3)c2ccccc21` (stereo not given), the growth inhibition in assay [1] is 97% (active); in assay [4], 98% (active). Also, the figures for the inhibition in assay [2] and in assay [3] were 7% and -2%, respectively. In addition, the outcome in assay [5], in assay [6], in assay [7] and in assay [8] was inactive.

With `COc1ccc(-c2cnc(N)c(-c3ccc(O)c(OC)c3)c2)cn1`, the growth inhibition in assay [1] is 98% (active); in assay [4], 97% (active). For the same compound, the inhibition was 23% in assay [2] and -1% in assay [3]. Moreover, the result in assay [5], in assay [6], in assay [7] and in assay [8] was inactive.

As for `OC(CN1CCN(C2CCCCC2)CC1)Cn1c2ccccc2c2cc(Br)ccc21` (stereo not given), the results for the growth inhibition in assay [1] and in assay [4] were 89% (active) and 97% (active), respectively. Besides, the values for the inhibition in assay [2] and in assay [3] were 14% and -2%, respectively. Further, the result in assay [5], in assay [6], in assay [7] and in assay [8] was inactive.

In the case of `COC1CCC(C(=O)Nc2ccc(-c3cccc(-c4nc5ccc(C(F)(F)F)cc5[nH]4)c3)cc2)CC1` (stereo not given), the growth inhibition was 48% in assay [1] and 85% (active) in assay [4]. For the same compound, the inhibition in assay [2] was 69% (active); in assay [3], -2%. Further, the result in assay [5], in assay [6], in assay [7] and in assay [8] was inactive.

For `Cc1ccc2c(O)c([N+](=O)[O-])c(=O)[nH]c2c1`, the growth inhibition was -1% in assay [1] and 98% (active) in assay [4]. For the same compound, the inhibition in assay [2] was 3%; in assay [3] it was -4%. Further, the outcome in assay [5], in assay [6], in assay [7] and in assay [8] was inactive.

For the compound `CC(Nc1ccc2c(c1)OCCO2)C(=O)Nc1cc(C(F)(F)F)ccc1N1CCOCC1` (stereo not given), the growth inhibition in assay [1] is 70% (active); in assay [4] it was 98% (active). For the same compound, the inhibition in assay [2] was -6%; in assay [3] it was 1%. Besides, the outcome in assay [5], in assay [6], in assay [7] and in assay [8] was inactive.

On to `O=C(CCC1CCCCC1)NCCNc1cccc2ccccc12`, for which the growth inhibition in assay [1] is 57% (active); in assay [4], 90% (active). Also, the figures for the inhibition in assay [2] and in assay [3] were 7% and -1%, respectively. The result in assay [5], in assay [6], in assay [7] and in assay [8] was inactive.
